Shown are actives, neighbours in structure and some others; about 1.8% of the full set was active somewhere.
A3A deaminase = human APOBEC3A DNA deaminase inhibition. hit rate 0.41% among 330,000. AID 493011. recombinant A3A, FAM/TAMRA ssDNA deamination fluorescence. P31941. inhibition, % at 20 µM;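 active means at least 40% inhibition at 20 µM here, with at most 30% in a related deaminase screen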;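 further: plate controls were A3A with DMSO for no effect and wells lacking A3A enzyme for full effect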
MIN6 prolif = MIN6 beta-cell proliferation induction; MIN6 cells proliferation, ATPlite luminescence, 48 h; cells starved in 0.2% serum; 100% = growth in 10% serum; proliferation, % at 10 µM; hit rate 0.29% among 330,000;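 active means compounds whose signal lies at least 3.5 SD above the mean of all wells on their plate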;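 further: 0% = DMSO-treated cells in low-serum medium and 100% = 10% serum control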
VLA-4 inh = inhibition in a human VLA-4 binding assay. inhibition, % (about 7 µM as worked out from the volumes in the protocol). P13612. AID 2557. hit rate 0.2% among 330,000. VLA-4 expressing cells, ligand binding flow cytometry; in the data active means inhibition above about 50%
CendR NRP1 mod = NRP-1/CendR interaction modulation; FAM-RPARPAR peptide binding to NRP-1, fluorescence polarization; inhibition, % at 25 µM; hit rate 0.85% among 360,000;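 active means inhibition or corrected inhibition above about 18%, plus a signal ratio from 0.5 to 1.5, limit read from the data, passing the limit was not always enough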
A3G deaminase = blocks human APOBEC3G single-stranded DNA deamination; Q9HC16; recombinant A3G, ssDNA deamination FAM/TAMRA fluorescence; inhibition, % at 20 µM; hit rate 0.28% among 330,000;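 active means inhibition of at least 40% at 20 µM, with no more than 30% in the related APOBEC3A deaminase screen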;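 further: plate controls were DMSO wells with A3G for no effect and wells lacking A3G enzyme for full effect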
* hit, by the source's call; x = no result shown.

SMILES	A3A deaminase	MIN6 prolif	VLA-4 inh	CendR NRP1 mod	A3G deaminase
Cc1ccc(S(=O)(=O)N2[C@@H](c3ccc(Cl)cc3)C(C(=O)O)=C[C@H]2C(C)(C)C)cc1	-3	-2	-3	1	-4
COc1ccc(-c2cc(C(F)(F)F)nc(SCC(=O)NCCN3CCOCC3)n2)cc1OC	-12	-2	-10	31*	-2
Cc1ccc(-n2c(C)n[nH]c2=S)cc1	x	x	16	3	x
COc1ccc(NC(=O)C2CC2)cc1OC1CCCC1	3	2	-1	1	2
CCN(CC)c1ccc(C(=C2C=CC(=[N+](CC)CC)C=C2)c2ccc(N(CC)CC)cc2)cc1	x	x	x	30*	x
Cc1ccc2nc(SCc3nnc(-c4ccccc4Br)o3)[nH]c2c1	0	-2	-2	33*	-4
CN1C(=O)N(C)c2ccc(C=O)c3cccc1c23	-1	7	7	14	-5
COc1ccc(/C=C2\C(=O)OCc3cc(OC)c(OC)cc32)cc1OC	-3	2	10	25*	-11
N#CCOC(=O)c1cc(S(=O)(=O)N2CCCCC2)ccc1N1CCOCC1	-3	1	9	0	-2
CCCc1c(C)nc(N2CCN(c3ccccc3OC)CC2)[nH]c1=O	-3	-3	-3	32*	15
O=c1cc(-c2ccc(O)c(O)c2)oc2cc(O[C@@H]3O[C@H](CO)[C@@H](O)[C@H](O)[C@H]3O)cc(O)c12	-2	0	1	-75	-3
O=C(NNC(=S)NC(=O)c1ccccc1[N+](=O)[O-])c1ccccc1	-1	-2	18	-3	-6
FC(F)(F)c1ccc2c(c1)n(Cc1ccccc1)c1[n+]2CCCCC1	45	-3	-1	-33	65
CCOc1ccc(C(=O)NCc2cccnc2)cc1[N+](=O)[O-]	-3	-2	4	22*	-8
CC1CC(C)CN(CCCNC(=O)CN2C(=O)CSc3ccc(S(=O)(=O)N4CCOCC4)cc32)C1 (centres undefined)	6	-1	11	19*	0
COc1cccc(-c2nnc(SCC(=O)N(C(C)C)C(C)C)o2)c1	-4	-3	0	-3	-12
CC(=O)NCCOc1nc(N(C)C)nc(N2CCCCC2)n1	-1	-3	13	-2	-1
CCOC(=O)C1CCN(C(=O)C(C)Sc2ccc(Cl)cc2)CC1 (centres undefined)	-1	-1	-8	-4	-8
COc1cccc(-c2ocnc2C(=O)Nc2ccc(N3CCOCC3)cc2N2CCOCC2)c1	-7	1	-4	2	-9
CC(NC(=O)CSc1nc2c(c(C(F)(F)F)n1)CCc1ccccc1-2)c1ccccc1 (centres undefined)	1	-5	-4	28*	-1
COc1cc(C(=O)OCCCOC(=O)c2cc(OC)c(OC)c(OC)c2)cc(OC)c1OC	-2	-1	10	22*	-6
Cc1ccc(NC(=O)COC(=O)c2ccc(CN3CCCC3=O)cc2)cc1C	-5	1	x	-4	-14
CCCSc1ccc(C(=O)Nc2ccc(Cl)cc2)cn1	-2	-4	0	28*	-6
O=C1Nc2cc(C(=O)NCC3CCCO3)ccc2S/C1=C/c1ccccc1F (centres undefined)	-4	-4	-3	-9	-5
O=C(NCc1ccco1)C1CCN(S(=O)(=O)c2cccc([N+](=O)[O-])c2)CC1	-3	-2	6	28*	-8
SMILES	A3A deaminase	MIN6 prolif	VLA-4 inh	CendR NRP1 mod	A3G deaminase
OCC1OC(c2ccc(O)cc2O)C(O)C1O (centres undefined)	x	x	x	29*	x
O=[N+]([O-])c1cc(-c2nc3nc4ccccc4nc3n2CCc2ccccc2)cc([N+](=O)[O-])c1	-1	0	-13	28*	-1
N#Cc1nc(-c2ccco2)oc1NCc1ccco1	-2	-1	6	3	-5
COc1ccc(NC(=O)c2ccc(Br)c(S(=O)(=O)N3CCOCC3)c2)cc1	6	0	0	4	-1
CCC(C)Nc1nc(N)c([N+](=O)[O-])c(Nc2cc(OC)ccc2OC)n1 (centres undefined)	6	-3	-4	52*	6
CC(C)CN=CC1=C(O)c2ccccc2C1=O	-4	0	6	23*	-6
CCc1ccc(C(=O)CCC(=O)Nc2cccc(S(=O)(=O)N3CCCCC3)c2)cc1	-2	-6	x	-8	2
